PubChem BioAssay AID1159580 (chemical genetic matrix, 2015)
The campaign covered roughly 5,500 compounds. About 2,000 (36%) were called active. About 18% were inconclusive and are not listed. Cut-off read from the data, not from the text of the source: active = normalized growth mostly below about 0.91 (no sharp cut-off); inconclusive = no clear call, values can overlap the other calls; inactive = mostly above about 0.92. The list shows a part of the results.

Assay: chemical genetic growth profiling, strain panel (AID 1159580);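 note: tested at 20 µM; growth read once vehicle control cultures reached saturation at 30 °C; 1 = growth at the plate median or of vehicle wells; lower values mean less growth of the strain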
Conditions: growth OD
[1] = S. cerevisiae deletion strains, locus YAL013W, strain DEP1, active compounds read low
[2] = S. cerevisiae deletion strains, locus YBR229C, strain ROT2, active compounds read low
[3] = S. cerevisiae deletion strains, locus YDL101C, strain DUN1, active compounds read low
[4] = S. cerevisiae deletion strains, locus YDR150W, strain NUM1, active compounds read low
[5] = S. cerevisiae deletion strains, locus YEL061C, strain CIN8, active compounds read low
[6] = S. cerevisiae deletion strains, locus YGR078C, strain PAC10, active compounds read low
[7] = S. cerevisiae deletion strains, locus YHR030C, strain SLT2, active compounds read low
[8] = S. cerevisiae deletion strains, locus YHR087W, strain rtc3, active compounds read low
[9] = S. cerevisiae deletion strains, locus YJR043C, strain POL32, active compounds read low
[10] = S. cerevisiae deletion strains, locus YJR075W, strain HOC1, active compounds read low
[11] = S. cerevisiae deletion strains, locus YLR039C, strain RIC1, active compounds read low
[12] = S. cerevisiae deletion strains, locus YLR058C, strain SHM2 (second series), active compounds read low
[13] = S. cerevisiae deletion strains, locus YLR085C, strain ARP6, active compounds read low
[14] = S. cerevisiae deletion strains, locus YLR262C, strain YPT6, active compounds read low
[15] = S. cerevisiae deletion strains, locus YML094W, strain GIM5, active compounds read low
[16] = S. cerevisiae deletion strains, locus YMR219W, strain ESC1, active compounds read low
[17] = S. cerevisiae deletion strains, locus YMR263W, strain SAP30, active compounds read low
[18] = S. cerevisiae deletion strains, locus YMR307W, strain GAS1, active compounds read low
[19] = S. cerevisiae deletion strains, locus YNL153C, strain GIM3, active compounds read low
[20] = S. cerevisiae deletion strains, locus YNL298W, strain CLA4 (second series), active compounds read low
[21] = S. cerevisiae deletion strains, locus YNL322C, strain KRE1, active compounds read low
[22] = S. cerevisiae deletion strains, locus YNR030W, strain Alg12, active compounds read low
[23] = S. cerevisiae deletion strains, locus YPL055C, strain LGE1, active compounds read low
[24] = S. cerevisiae deletion strains, locus YPL241C, strain CIN2, active compounds read low
[25] = S. cerevisiae deletion strains, locus YPR135W, strain CTF4, active compounds read low
[26] = S. cerevisiae deletion strains, locus YAR019C, strain CDC15, active compounds read low
[27] = S. cerevisiae deletion strains, locus YBL105C, strain PKC1, active compounds read low
[28] = S. cerevisiae deletion strains, locus YBR135W, strain CKS1, active compounds read low
[29] = S. cerevisiae deletion strains, locus YBR136W, strain MEC1, active compounds read low
[30] = S. cerevisiae deletion strains, locus YBR160W, strain CDC28, active compounds read low
[31] = S. cerevisiae deletion strains, locus YDL017W, strain CDC7, active compounds read low
[32] = S. cerevisiae deletion strains, locus YDL028C, strain MPS1, active compounds read low
[33] = S. cerevisiae deletion strains, locus YDL108W, strain KIN28, active compounds read low
[34] = S. cerevisiae deletion strains, locus YDL132W, strain cdc53, active compounds read low
[35] = S. cerevisiae deletion strains, locus YDL214C, strain PRR2, active compounds read low
[36] = S. cerevisiae deletion strains, locus YDR052C, strain DBF4, active compounds read low
[37] = S. cerevisiae deletion strains, locus YDR054C, strain cdc34, active compounds read low
[38] = S. cerevisiae deletion strains, locus YDR226W, strain ADK1, active compounds read low
[39] = S. cerevisiae deletion strains, locus YDR477W, strain SNF1, active compounds read low
[40] = S. cerevisiae deletion strains, locus YER123W, strain YCK3, active compounds read low
[41] = S. cerevisiae deletion strains, locus YER133W, strain GLC7, active compounds read low
[42] = S. cerevisiae deletion strains, locus YFL009W, strain cdc4, active compounds read low
[43] = S. cerevisiae deletion strains, locus YFL029C, strain CAK1, active compounds read low
[44] = S. cerevisiae deletion strains, locus YFR003C, strain YPI1, active compounds read low
[45] = S. cerevisiae deletion strains, locus YFR019W, strain FAB1, active compounds read low
[46] = S. cerevisiae deletion strains, locus YFR028C, strain CDC14, active compounds read low
[47] = S. cerevisiae deletion strains, locus YGR040W, strain KSS1, active compounds read low
[48] = S. cerevisiae deletion strains, locus YGR052W, strain FMP48, active compounds read low
[49] = S. cerevisiae deletion strains, locus YGR092W, strain DBF2, active compounds read low
[50] = S. cerevisiae deletion strains, locus YHR079C, strain IRE1, active compounds read low
[51] = S. cerevisiae deletion strains, locus YHR082C, strain KSP1, active compounds read low
[52] = S. cerevisiae deletion strains, locus YHR205W, strain SCH9, active compounds read low
[53] = S. cerevisiae deletion strains, locus YIL147C, strain SLN1, active compounds read low
[54] = S. cerevisiae deletion strains, locus YJL095W, strain BCK1, active compounds read low
[55] = S. cerevisiae deletion strains, locus YJL128C, strain PBS2, active compounds read low
[56] = S. cerevisiae deletion strains, locus YJL157C, strain FAR1, active compounds read low
[57] = S. cerevisiae deletion strains, locus YJR016C, strain ILV3, active compounds read low
[58] = S. cerevisiae deletion strains, locus YJR066W, strain TOR1 (second series), active compounds read low
[59] = S. cerevisiae deletion strains, locus YJR066W, strain TOR1, active compounds read low
[60] = S. cerevisiae deletion strains, locus YKL048C, strain ELM1, active compounds read low
[61] = S. cerevisiae deletion strains, locus YKL067W, strain YNK1, active compounds read low
[62] = S. cerevisiae deletion strains, locus YKL101W, strain HSL1, active compounds read low
[63] = S. cerevisiae deletion strains, locus YKL193C, strain SDS22, active compounds read low
[64] = S. cerevisiae deletion strains, locus YKL203C, strain TOR2, active compounds read low
[65] = S. cerevisiae deletion strains, locus YLR113W, strain HOG1, active compounds read low
[66] = S. cerevisiae deletion strains, locus YLR133W, strain CKI1, active compounds read low
[67] = S. cerevisiae deletion strains, locus YLR403W, strain SFP1, active compounds read low
[68] = S. cerevisiae deletion strains, locus YML070W, strain DAK1, active compounds read low
[69] = S. cerevisiae deletion strains, locus YMR001C, strain CDC5, active compounds read low
[70] = S. cerevisiae deletion strains, locus YMR205C, strain PFK2 (second series), active compounds read low
[71] = S. cerevisiae deletion strains, locus YMR277W, strain FCP1, active compounds read low
[72] = S. cerevisiae deletion strains, locus YNL006W, strain LST8, active compounds read low
[73] = S. cerevisiae deletion strains, locus YNL020C, strain ARK1, active compounds read low
[74] = S. cerevisiae deletion strains, locus YNL161W, strain CBK1, active compounds read low
[75] = S. cerevisiae deletion strains, locus YNL183C, strain NPR1, active compounds read low
[76] = S. cerevisiae deletion strains, locus YNL207W, strain RIO2, active compounds read low
[77] = S. cerevisiae deletion strains, locus YNL222W, strain SSU72, active compounds read low
[78] = S. cerevisiae deletion strains, locus YNL307C, strain MCK1 (second series), active compounds read low
[79] = S. cerevisiae deletion strains, locus YOL078W, strain AVO1, active compounds read low
[80] = S. cerevisiae deletion strains, locus YOL136C, strain PFK27, active compounds read low
[81] = S. cerevisiae deletion strains, locus YOR061W, strain CKA2, active compounds read low
[82] = S. cerevisiae deletion strains, locus YOR119C, strain RIO1, active compounds read low
[83] = S. cerevisiae deletion strains, locus YOR231W, strain MKK1, active compounds read low
[84] = S. cerevisiae deletion strains, locus YOR329C, strain SCD5, active compounds read low
[85] = S. cerevisiae deletion strains, locus YPL031C, strain PHO85, active compounds read low
[86] = S. cerevisiae deletion strains, locus YPL153C, strain RAD53, active compounds read low
[87] = S. cerevisiae deletion strains, locus YPL204W, strain HRR25, active compounds read low
[88] = S. cerevisiae deletion strains, locus YPL209C, strain IPL1, active compounds read low
[89] = S. cerevisiae deletion strains, locus YPL256C, strain CLN2, active compounds read low
[90] = S. cerevisiae deletion strains, locus YPR025C, strain CCL1, active compounds read low
[91] = S. cerevisiae deletion strains, locus YPR106W, strain ISR1, active compounds read low
[92] = S. cerevisiae deletion strains, locus YPR111W, strain DBF20, active compounds read low
[93] = S. cerevisiae deletion strains, strain NNK1, active compounds read low
[94] = S. cerevisiae deletion strains, strain TSCII, active compounds read low

Measured: normalized growth

N/C(=N/O)c1cnccc1C(F)(F)F
inactive: [1] 0.987 | [2] 1.01 | [3] 1.01 | S. cerevisiae deletion strains, locus YDL134C, strain PPH21, active compounds read low 0.999 | [4] 0.986 | [5] 0.998 | [6] 0.994 | [7] 0.978 | [8] 0.986 | S. cerevisiae deletion strains, locus YJL187C, strain SWE1, active compounds read low 0.991 | [9] 0.993 | [10] 0.993 | S. cerevisiae deletion strains, locus YKL190W, strain CNB1, active compounds read low 0.997 | [11] 1.04 | [12] 0.993 | [13] 0.976 | [14] 0.99 | [15] 1.05 | [16] 0.996 | [17] 0.977 | [18] 0.958 | [19] 1.01 | [20] 0.996 | [21] 1 | [22] 0.999 | [23] 0.989 | [24] 1.03 | [25] 1.01

Cn1ncc(-c2nc(-c3ccc(Cl)cc3)cs2)c1N
active: [7] 0.687 | [67] 0.651 | [89] 0.859
inactive: [26] 0.933 | [27] 0.931 | [28] 0.935 | [29] 0.933 | [30] 0.939 | [31] 0.935 | [32] 0.94 | [3] 0.961 | [33] 0.936 | [34] 0.931 | [35] 0.904 | [36] 0.935 | [37] 0.91 | [38] 0.925 | [39] 0.785 | [40] 0.921 | [41] 0.75 | [42] 0.935 | [43] 0.942 | [44] 0.943 | [45] 0.95 | [46] 0.922 | [47] 0.785 | [48] 0.854 | [49] 0.781 | [50] 0.822 | [51] 0.897 | [52] 0.798 | [53] 0.936 | [54] 0.729 | [55] 0.987 | [56] 0.879 | [57] 0.934 | [58] 0.8 | [59] 0.78 | [60] 0.95 | [61] 0.932 | [62] 0.947 | [63] 0.924 | [64] 0.817 | [65] 0.906 | [66] 0.886 | [68] 0.91 | [69] 0.914 | [70] 0.917 | [71] 0.914 | [72] 0.95 | [73] 0.897 | [74] 0.93 | [75] 0.892 | [76] 0.916 | [77] 0.934 | [78] 0.899 | [79] 0.934 | [80] 0.939 | [81] 0.874 | [82] 0.803 | [83] 0.96 | [84] 0.944 | [85] 0.74 | [86] 0.776 | [87] 0.774 | [88] 0.938 | [90] 0.944 | [91] 0.955 | [92] 0.959 | [93] 0.966 | [94] 0.933

Cc1c(-c2csc(-c3ccc(Cl)cc3)n2)sc2ccc(Cl)cc12
inactive: [1] 1.03 | [2] 1.03 | [3] 1.05 | [4] 1.01 | [5] 0.996 | [6] 1.04 | S. cerevisiae deletion strains, locus YGR229C, strain SMI1, active compounds read low 1.03 | [7] 1.07 | [8] 1.03 | [9] 1.04 | [10] 1.02 | [11] 1.07 | [12] 1.05 | [13] 1.05 | [14] 1.09 | [15] 1.04 | [16] 1.04 | [17] 1.02 | [18] 1.07 | [19] 1.02 | [20] 1.09 | [21] 1.04 | [22] 1.04 | S. cerevisiae deletion strains, locus YOL006C, strain TOP1, active compounds read low 1.1 | [23] 0.999 | [24] 1.03 | [25] 1.07 | S. cerevisiae strains, strain wild type, active compounds read low 1.04

FC(F)(F)c1ccncc1-c1nc(-c2ccc(Cl)cc2)cs1
active: [7] 0.78 | [65] 0.686 | [89] 0.682
inactive: [26] 0.982 | [27] 0.984 | [28] 0.98 | [29] 0.982 | [30] 0.985 | [31] 0.991 | [32] 0.978 | [3] 0.97 | [33] 0.984 | [34] 0.973 | [35] 0.914 | [36] 0.989 | [37] 0.979 | [38] 0.979 | [39] 0.949 | [40] 0.852 | [41] 0.936 | [42] 0.981 | [43] 0.977 | [44] 0.985 | [45] 0.887 | [46] 0.976 | [47] 0.923 | [48] 0.869 | [49] 0.933 | [50] 0.775 | [51] 1 | [52] 0.894 | [53] 0.987 | [54] 0.759 | [55] 0.896 | [56] 0.927 | [57] 0.979 | [58] 0.937 | [59] 1.01 | [60] 0.955 | [61] 0.922 | [62] 0.919 | [63] 0.986 | [64] 1.01 | [66] 0.911 | [67] 0.934 | [68] 0.878 | [69] 0.986 | [70] 0.905 | [71] 0.962 | [72] 0.99 | [73] 0.906 | [74] 0.971 | [75] 0.774 | [76] 0.987 | [77] 0.98 | [78] 0.922 | [79] 0.972 | [80] 0.868 | [81] 0.933 | [82] 0.975 | [83] 0.766 | [84] 0.981 | [85] 0.917 | [86] 0.917 | [87] 0.908 | [88] 0.987 | [90] 0.988 | [91] 0.956 | [92] 0.949 | [93] 0.942 | [94] 0.972
